# Test results as given in PubChem BioAssay (NCI).
# This is part of a sample that, as a whole, favours compounds with a hit. Of some 83,000 tested, about 20% had one in any assay.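 Interpretation: 100, growth as untreated; towards 0, rising growth inhibition; 0, no net growth; 0 to -100, cell death. Compounds scoring below 10 were considered active.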 Values without a mark were called inactive. Active and inactive are the calls of the source.
# What was measured:
# Experiment in all cases: NCI-60 one-dose screen, 48 h (100 = growth as untreated, 0 = no growth, -100 = all killed)
# Conditions in all cases: 10 µM unless noted
# SK-MEL-2 melanoma = system: SK-MEL-2 melanoma
# EKVX NSCLC = system: EKVX NSCLC
# SN12C renal = system: SN12C renal
# UO-31 renal = system: UO-31 renal
# TK-10 renal = system: TK-10 renal
# CAKI-1 renal = system: CAKI-1 renal
# A498 renal = system: A498 renal
# CCRF-CEM leukemia = system: CCRF-CEM leukemia
# MOLT-4 leukemia = system: MOLT-4 leukemia
# ACHN renal = system: ACHN renal
Compound,growth (SK-MEL-2 melanoma),growth (EKVX NSCLC),growth (SN12C renal),growth (UO-31 renal),growth (TK-10 renal),growth (CAKI-1 renal),growth (A498 renal),growth (CCRF-CEM leukemia),growth (MOLT-4 leukemia),growth (ACHN renal) [%]
CCN(CC)CCCNc1cccc2c(C)cc(OC)nc12,97.4%,114%,88.4%,56.9%,96.3%,96.8%,70.3%,102%,78.7%,–
Nc1n[nH]c2ccc([C@@H]3Nc4c(F)cc5[nH]ncc5c4[C@H]4C5CCC(C5)[C@@H]34)cc12 (some centres not stated),53.7%,31.7%,22.6%,28.2%,–,17.3%,-28.6% (active),18.1%,22.9%,22.7
CCCCn1c(-c2ccc(F)cc2)nc2cc(OC)c(OC)cc2c1=O,176%,105%,91.3%,82.2%,75.1%,–,95.7%,-46% (active),51.1%,–
CCN(CC)Cc1cc(Nc2ccnc3cc(Cl)ccc23)cc(-c2ccc(Cl)cc2)c1O,80.1%,2.25% (active),23.6%,-21.4% (active),–,54.8%,48.9%,45%,24%,57.1
COc1cc(C2=NOC(c3cc(OC)c(OC)c(OC)c3)C2)ccc1OCCCCOc1cc2c(cc1OC)C(=O)N1CCC[C@H]1C=N2 (some centres not stated),1.46% (active),-39.6% (active),6.18% (active),7.06% (active),-22.4% (active),5.08% (active),-58.7% (active),-37.5% (active),2.1% (active),–
Clc1ccccc1Nc1nnc(-c2ccncc2)s1,107%,91.7%,86%,90.7%,111%,90.5%,92.1%,96%,93.4%,–
C/C(CC(=O)NNc1ccc([N+](=O)[O-])cc1)=N\Nc1ccc([N+](=O)[O-])cc1,111%,54.1%,68.9%,40%,93.4%,31.3%,81%,48.6%,29.2%,–
COc1ccccc1/C=N\NC(=S)Nc1ccc(F)cc1,81%,75.7%,81.1%,62.2%,–,88.5%,67%,89.2%,57.3%,87.5
COc1ccc(Sc2[nH]c(C=O)c3ccccc23)cc1,69%,33.2%,89%,57.7%,34.1%,–,33.1%,0.79% (active),41.9%,87.1
SCc1ccc(CS)cc1,108%,104%,100%,85.6%,115%,–,–,98%,–,102
CCCCCCCCNC(C)C(O)c1ccc(SC(C)C)cc1 (configuration not stated),71.4%,25.2%,60.9%,29.5%,6.81% (active),-56.8% (active),96.8%,-0.667% (active),-46.6% (active),–
C=CCn1c(SCC(=O)Nc2ccc(/C(C)=N\O)cc2)nnc1-c1cc(-c2ccccc2)nc2ccccc12,72.1%,55%,69.3%,40.6%,74.5%,–,65.1%,18.2%,3.61% (active),38.4
Fc1ccc(-c2nnc(N3CCOCC3)c3ccccc23)cc1,111%,69.5%,95%,85.6%,138%,–,105%,124%,243%,103
CCN(CC)CCCC(C)Nc1cnc(C(=O)Nc2cccc3ccc(OC)nc23)cn1 (configuration not stated),70.5%,104%,78.5%,69.1%,91%,94.7%,46.2%,-7.65% (active),53.4%,–
CCOC(=O)c1ccc(NCCC(=O)O)cc1,96.7%,122%,108%,83.1%,–,109%,113%,97.6%,87.2%,103
